From PubChem BioAssay (NCATS) come the findings set out here.

Assay [1] in a line: qHTS Assay for Lipid Storage Modulators (AID 1519; calls by dose curve; as to activity change, negative = inhibition: % is scaled to controls: 0 for no effect and ±100 for the full control effect). To be noted: Drosophila S3 cells, BODIPY lipid droplet/cell ratio, laser cytometry, cells loaded with oleic acid. Put shortly:
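Cells seeded at 5,000 per well were treated with compounds over a concentration series and loaded with oleic acid (400 uM, as added). Lipid droplet fluorescence (488 nm excitation, 500-530 nm channel) was read by laser-scanning cytometry and normalized to 20 uM Triacsin C.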
For orientation: qHTS replaces the single test concentration by a dilution series.

The target in assay [2] is DNA repair nuclease/redox regulator APEX1 (Homo sapiens) (UniProt P27695). The assay can be described thus: qHTS Validation Assay for Inhibitors of the Human Apurinic/apyrimidinic Endonuclease 1 (APE1) (AID 1705;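 also: TAMRA fluorescence gain over two minutes as APE1 cuts a quenched THF abasic duplex; % is scaled to controls: 0 for no effect and ±100 for the full control effect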). Conditions: purified APE1 endonuclease activity, fluorescence, titration; series mostly up to 57.1 µM. The method, boiled down:
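Read-out: TAMRA fluorescence (525 nm ex, 598 nm em) from cleavage of a quenched THF abasic-site duplex, 50 nM final; activity taken as intensity change between third and first of three reads 60 s apart.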

The nature of assay [3]: Counterscreen for APE1 Inhibitors: Fluorescent Dye Displacement Validation Assay (AID 1707).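 Also: plate controls were ThO with dsDNA and no compound for no effect and ThO without dsDNA for full effect.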 Conditions: fluorescent dye displacement from DNA; series mostly up to 57.1 µM. The method, boiled down:
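Thiazole Orange (250 nM) bound to 50 nM TAMRA-labelled dsDNA with tetrahydrofuran abasic site; displacement by DNA-binding compounds lowers fluorescence. Buffer 50 mM Tris-HCl pH 7.5, 50 mM NaCl, 2 mM MgCl2, 0.01% Tween-20; endpoint read at 480/540 nm.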
On the technique in general: A counterscreen serves to expose hits that act by an unwanted route or on another target.

Assay [4] addresses Endonuclease 4 (Escherichia coli (strain K12)) (UniProt P0A6C1). As to the kind of experiment: Counterscreen for APE1 Inhibitors: qHTS Validation Assay for Inhibitors of Endonuclease IV (AID 1708). Also: % is scaled to controls: 0 for no effect and ±100 for the full control effect. To be noted: E. coli endonuclease IV, DNA cleavage fluorescence; series mostly up to 57.1 µM. Put shortly:
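Enzymatic AP-site incision assay using a double-stranded THF substrate labelled with TAMRA and BHQ-2; released fluorescence signals activity. Enzyme 2 nM, substrate 50 nM, 15 min compound preincubation.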

A short description of assay [5]: qHTS for differential inhibitors of proliferation of Plasmodium falciparum line GB4 (AID 1816).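 Also: parasite growth measured after 72 h incubation.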 Also: potency is read from the fitted curve at half-maximal effect.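 As to activity change, negative = inhibition: 0% = vehicle DMSO and -100% = reference inhibitor.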 To be noted: Potency: Plasmodium falciparum GB4 proliferation inhibition; series mostly up to 28.7 µM.
Assay [6] in a line: qHTS for differential inhibitors of proliferation of Plasmodium falciparum line 3D7 (AID 1876).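 Also: parasite growth measured after three days of culture; 0% = vehicle wells and -100% = reference inhibitor wells.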 To be noted: P. falciparum 3D7 proliferation inhibition; series mostly up to 28.7 µM.
A short description of assay [7]: qHTS for differential inhibitors of proliferation of Plasmodium falciparum line D10 (AID 1877).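 Also: parasites grown with compound for 72 h before DNA staining; plate controls were vehicle wells for no effect and reference inhibitor wells for full effect.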 Conditions: series mostly up to 28.7 µM.
Assay [8] in a line: qHTS for differential inhibitors of proliferation of Plasmodium falciparum line Dd2 (AID 1882). Also: nearly all actives have a fitted effect of over 65% in size. Also: potency is read from the fitted curve at half-maximal effect.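 As to activity change, negative = inhibition: compound exposure of 72 h on infected erythrocytes; plate controls were DMSO vehicle for no effect and 0.29 µM artemisinin for full effect.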 To be noted: Potency: Plasmodium falciparum Dd2 proliferation inhibition; series mostly up to 28.7 µM. Put shortly: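 SYBR Green I DNA fluorescence read-out, ex 485/em 535 nm. Signals were normalized to 0.29 uM artemisinin and DMSO wells, then corrected using vehicle-only plates flanking each stack. Parasite growth ran 72 h in erythrocytes before lysis.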

The nature of assay [9]: qHTS for differential inhibitors of proliferation of Plasmodium falciparum line W2 (AID 1883).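 Also: parasites grown with compound for 72 h before lysis and staining.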 Also: potency is read from the fitted curve at half-maximal effect.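 As to activity change, negative = inhibition: 0% = vehicle wells and -100% = control inhibitor wells.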 Conditions: Potency: Plasmodium falciparum W2 proliferation inhibition; series mostly up to 28.7 µM.
Assay [10] is described as follows: qHTS for differential inhibitors of proliferation of Plasmodium falciparum line HB3 (AID 1886).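 Also: parasites grown with compound for 72 h before SYBR Green readout; plate controls were vehicle for no effect and reference inhibitor for full effect.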 To be noted: Potency: Plasmodium falciparum HB3 proliferation inhibition; series mostly up to 28.7 µM.
Assay [11] addresses Ferritin light chain (Equus caballus) (UniProt P02791). The assay can be described thus: qHTS Validation Assay for Identification of Novel General Anesthetics (AID 2323). Also: % is scaled to controls: 0 for no effect and ±100 for the full control effect. To be noted: horse apoferritin, anesthetic-site fluorescent probe displacement; series mostly up to 76.9 µM. The method, boiled down: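 10 uM horse-spleen apoferritin + 1-AMA (50% saturated, PBS); cpd pin-transferred, 10 min RT. Ex 380/Em 535 nm endpoint. Activity normalized between free 1-AMA and 1-AMA/apoferritin; 4-parameter Hill fit of concentration-response.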

The target of assay [12] is ATP-dependent DNA helicase Q1 (Homo sapiens) (UniProt P46063). The assay can be described thus: qHTS Validation Assay for Inhibitors of RecQ-Like Dna Helicase 1 (RECQ1) (AID 2353).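 Also: plate controls were DMSO vehicle for no effect and enzyme-free control for full effect.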 To be noted: recombinant RECQ1 helicase DNA unwinding assay; series mostly up to 25.6 µM. The method, boiled down: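 50 nM RECQ1T1 preincubated 15 min with compound in Tris pH 8.0 buffer with MgCl2, DTT, Tween-20 and 2.5 ug/ml poly(dI-dC); started with 200 nM TAMRA/BHQ-2 forked duplex and 2 mM ATP. Unwinding read as fluorescence (525/598 nm), two reads 2 h apart.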
Chain of ATP-dependent DNA helicase Q1 (Homo sapiens) (P46063 whole entry, looked up): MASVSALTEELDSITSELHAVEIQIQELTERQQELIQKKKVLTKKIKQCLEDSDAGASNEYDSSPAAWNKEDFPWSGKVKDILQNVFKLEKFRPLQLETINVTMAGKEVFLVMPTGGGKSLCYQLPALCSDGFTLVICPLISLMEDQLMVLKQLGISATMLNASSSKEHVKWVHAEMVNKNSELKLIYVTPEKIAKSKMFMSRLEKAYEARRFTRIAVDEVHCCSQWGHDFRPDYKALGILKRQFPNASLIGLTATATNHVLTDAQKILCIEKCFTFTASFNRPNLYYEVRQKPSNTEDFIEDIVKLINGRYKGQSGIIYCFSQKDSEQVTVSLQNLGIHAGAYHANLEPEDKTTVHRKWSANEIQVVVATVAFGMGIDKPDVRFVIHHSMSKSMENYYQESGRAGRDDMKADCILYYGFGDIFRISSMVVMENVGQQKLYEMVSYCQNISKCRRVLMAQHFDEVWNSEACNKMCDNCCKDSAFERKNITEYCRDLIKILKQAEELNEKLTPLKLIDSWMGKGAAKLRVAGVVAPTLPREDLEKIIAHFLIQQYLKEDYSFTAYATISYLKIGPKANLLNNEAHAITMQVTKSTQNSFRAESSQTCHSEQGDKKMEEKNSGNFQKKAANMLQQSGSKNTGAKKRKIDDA

For assay [13], the target named is RecQ-like DNA helicase BLM (Homo sapiens) (UniProt P54132). As to the kind of experiment: qHTS Validation Assay for Inhibitors of Bloom's syndrome helicase (BLM) (AID 2364).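 Also: plate controls were DMSO vehicle for no effect and enzyme-free control for full effect.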 Conditions: BLM helicase DNA unwinding, fluorescence, in vitro; series mostly up to 57.1 µM. The method, boiled down: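 Forked 20-bp duplex substrate (200 nM, TAMRA/BHQ-2) plus 2 mM ATP added after 15 min compound preincubation with 50 nM enzyme, pH 8.0, poly(dI-dC) 2.5 ug/ml. Strand separation followed by fluorescence (525/598 nm) over 2 h, normalized to enzyme-free and DMSO controls.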
Chain of RecQ-like DNA helicase BLM (Homo sapiens) (P54132 whole entry, looked up): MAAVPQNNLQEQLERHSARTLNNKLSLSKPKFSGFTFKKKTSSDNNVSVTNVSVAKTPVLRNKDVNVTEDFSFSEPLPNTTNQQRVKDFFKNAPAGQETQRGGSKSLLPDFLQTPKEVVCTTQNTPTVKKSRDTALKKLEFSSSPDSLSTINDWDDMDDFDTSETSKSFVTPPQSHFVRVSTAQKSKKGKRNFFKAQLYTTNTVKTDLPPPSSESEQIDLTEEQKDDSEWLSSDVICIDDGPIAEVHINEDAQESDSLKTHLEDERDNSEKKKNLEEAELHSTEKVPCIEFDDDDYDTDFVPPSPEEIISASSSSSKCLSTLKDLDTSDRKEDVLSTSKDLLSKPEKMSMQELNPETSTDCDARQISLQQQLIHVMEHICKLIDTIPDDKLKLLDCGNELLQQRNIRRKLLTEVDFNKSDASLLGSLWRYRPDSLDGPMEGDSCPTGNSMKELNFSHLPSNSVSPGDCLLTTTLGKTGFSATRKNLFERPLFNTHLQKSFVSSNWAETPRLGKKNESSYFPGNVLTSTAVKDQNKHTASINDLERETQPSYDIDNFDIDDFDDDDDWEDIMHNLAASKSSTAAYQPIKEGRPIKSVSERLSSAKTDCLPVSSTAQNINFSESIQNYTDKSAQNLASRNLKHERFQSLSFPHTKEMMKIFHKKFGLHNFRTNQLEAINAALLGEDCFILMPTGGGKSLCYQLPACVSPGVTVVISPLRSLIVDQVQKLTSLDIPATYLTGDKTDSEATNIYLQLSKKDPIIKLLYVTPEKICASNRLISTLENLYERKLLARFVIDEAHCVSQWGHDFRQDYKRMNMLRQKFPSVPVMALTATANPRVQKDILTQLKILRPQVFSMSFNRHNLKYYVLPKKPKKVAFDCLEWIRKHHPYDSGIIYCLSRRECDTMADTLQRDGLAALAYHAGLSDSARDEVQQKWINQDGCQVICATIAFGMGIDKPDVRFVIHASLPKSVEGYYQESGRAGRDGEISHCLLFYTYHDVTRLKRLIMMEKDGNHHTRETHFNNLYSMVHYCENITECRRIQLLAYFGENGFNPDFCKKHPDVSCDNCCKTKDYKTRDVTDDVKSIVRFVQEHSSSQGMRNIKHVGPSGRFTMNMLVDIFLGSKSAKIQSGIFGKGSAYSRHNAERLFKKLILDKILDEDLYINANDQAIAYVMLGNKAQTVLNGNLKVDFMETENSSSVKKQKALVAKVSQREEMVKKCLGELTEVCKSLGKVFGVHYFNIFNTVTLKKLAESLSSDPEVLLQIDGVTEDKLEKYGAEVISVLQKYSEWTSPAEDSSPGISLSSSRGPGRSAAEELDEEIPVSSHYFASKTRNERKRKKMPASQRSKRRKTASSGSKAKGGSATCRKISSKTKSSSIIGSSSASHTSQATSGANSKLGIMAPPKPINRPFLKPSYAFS

Assay [14] in a line: Cytometric Cell-Based qHTS for Inhibitors of the mTORC1 Signaling Pathway in MEF (Tsc2-/-, p53-/-) Cells (AID 2660).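 Also: percent of cells above a phospho-rpS6 to PI ratio cutoff in each well; plate controls were DMSO for no effect and rapamycin for full effect.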 Conditions: mTORC1 pathway cytometry; series mostly up to 38.3 µM. The method, boiled down: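 Tsc2-/-, p53-/- MEFs (empty vector) exposed to compound 24 h at 37 C, fixed, stained with Alexa-488 anti-phospho-rpS6 Ser235/236 and propidium iodide. Acumen laser scanning; phospho-S6/PI ratio thresholded against 7.5 nM rapamycin, reported as % positive cells.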

Assay [15] can be described thus: High Content Imaging Cell-Based qHTS for Inhibitors of the mTORC1 Signaling Pathway in MEF (Tsc2-/-, p53-/-) Cells (AID 2666).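 Also: percent of cells scored positive for phospho-rpS6 Ser235/236 immunostaining by imaging.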 To be noted: series mostly up to 38.3 µM. Put shortly:
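Cells were plated, dosed with compound after 24 hrs, and incubated another 24 hrs at 37 degree Celsius. Fixed cells were immunostained for phospho-rpS6 Ser235/236 and counterstained, and the normalized signal was scored as % active cells against rapamycin and DMSO controls.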

Assay [16] is described as follows: High Content Imaging Cell-Based qHTS for Inhibitors of the mTORC1 Signaling Pathway in MEF Cells (AID 2667). Also: potency is read from the fitted curve at half-maximal effect.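 As to activity change, negative = inhibition: Tsc2-/- p53-/- MEFs stably re-expressing wild-type Tsc2 exposed 24 h; plate controls were DMSO wells for no effect and rapamycin control wells for full effect.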 To be noted: series mostly up to 38.3 µM. Put shortly:
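Immunofluorescence for rpS6 phosphorylation in MEFs of Tsc2-/-, p53-/- background rescued with WT Tsc2. Compound exposure lasted 24 hrs. Inhibition was scored against rapamycin-treated control wells.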

Assay [17] can be described thus: Cytometry Cell-Based qHTS for Inhibitors of the mTORC1 Signaling Pathway in MEF cells (AID 2668). Also: potency is read from the fitted curve at half-maximal effect.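 As to activity change, negative = inhibition: Tsc2-/- p53-/- mouse embryonic fibroblasts stably re-expressing wild-type Tsc2; percent cells positive for phospho-rpS6 Ser235/236 relative to propidium iodide stain; plate controls were DMSO wells for no effect and 7.5 nM rapamycin control wells for full effect.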 To be noted: mTORC1 pathway readout; series mostly up to 38.3 µM. Put shortly:
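Read-out: phospho-rpS6 Ser235/236 immunofluorescence normalized to propidium iodide intensity, scored as % active cells against a rapamycin (7.5 nM) threshold. Cells: Tsc2-/-, p53-/- MEFs stably expressing WT Tsc2, compound-treated 24 hrs at 37 degree Celsius.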

Assay [18] can be described thus: qHTS for differential inhibitors of proliferation of Plasmodium falciparum line 7G8 (AID 1815).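 Also: parasite growth measured after three days of incubation; plate controls were vehicle wells for no effect and reference inhibitor wells for full effect.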 Conditions: Plasmodium falciparum 7G8 proliferation inhibition; series mostly up to 28.7 µM.
Assay [19] in a line: qHTS Assay for Modulators of Human Peripheral Myelin Protein 22 (PMP22) Expression/Activity (AID 1967; active = well fitted curve in the direction sought with a large enough effect in the signal ratio; the % refers to the signal ratio;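 also: 0% = untreated cells and 100% end not stated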). Conditions: Cell-based PMP22 reporter, dual-color luciferase ratio, mouse Pmp22 promoter in mouse Schwann cells; series mostly up to 115 µM. Put shortly:
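Mouse MSC80 Schwann line, Pmp22 promoter–CBG68 reporter, EF-alpha–CBR internal control. 24h compound exposure, 37 °C/5% CO2, DMEM + 10% FBS. Readout: corrected green/red luminescence ratio, normalized to untreated cells; concentration-response curves fitted and classified.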

[20] abbreviates: measured here: cell count channel max response.
The mark [21] stands for this setting: measured here: lipid channel max response.

Several values for one entry are separate records, joined by “and”; a condition that tells them apart may be missing. Equal entries are not always repeated. Inconclusive results are not listed. Activity calls are given as the source filed them. Unless noted, calls follow the shape of the dose curve; as a rule, active = well fitted curve in the direction sought with a large enough effect; inconclusive = small, poorly fitted or top-dose-only effect, or another doubt; inactive = no such curve, though single readings can be large; an effect the other way counts as inactive or inconclusive.

Chain of Ferritin light chain (Equus caballus) (P02791 2-175 limits assumed): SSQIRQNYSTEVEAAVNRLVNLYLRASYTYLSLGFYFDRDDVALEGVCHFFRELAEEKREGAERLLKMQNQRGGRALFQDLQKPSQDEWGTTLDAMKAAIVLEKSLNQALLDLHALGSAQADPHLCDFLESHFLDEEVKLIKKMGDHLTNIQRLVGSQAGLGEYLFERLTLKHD
Chain of DNA repair nuclease/redox regulator APEX1 (Homo sapiens) (P27695 whole entry, looked up): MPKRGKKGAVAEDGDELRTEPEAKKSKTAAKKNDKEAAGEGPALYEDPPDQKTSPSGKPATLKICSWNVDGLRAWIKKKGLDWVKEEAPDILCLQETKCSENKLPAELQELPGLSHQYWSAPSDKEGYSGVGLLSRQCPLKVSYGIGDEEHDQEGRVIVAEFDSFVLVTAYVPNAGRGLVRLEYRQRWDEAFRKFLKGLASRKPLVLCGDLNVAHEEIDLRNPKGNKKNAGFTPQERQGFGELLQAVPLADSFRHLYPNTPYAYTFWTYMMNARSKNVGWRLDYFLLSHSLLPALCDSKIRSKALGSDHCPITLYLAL

With `CCC1(C2=NCCN2)Cc2ccccc2O1` (stereo not given), the activity change, negative = inhibition in assay [1] (at 57.5 µM (top of the series)) was -1.14% (inactive). The max response in assay [1] (setting [20]) is -3.38%; in assay [1] (setting [21]) it was -2.07%. For the same molecule, the call in assay [2], in [4], in assay [11], in assay [12] and in [14] was inactive. Moreover, the Potency result in assay [3], in assay [6], in assay [7], in [10], in assay [13] and in assay [15] was “inactive” each time. Further, the Potency result in [16] and in assay [17] was “inactive” throughout. Also, the results for the Potency in [5], in assay [8] and in [9] were 12.6 µM (active), 8.91 µM (active) and 3.98 µM (active), respectively.

With `Cc1ncc(CNC(=O)N(CCCl)N=O)c(N)n1`, the activity change, negative = inhibition in assay [1] (at 57.5 µM (top of the series)) is 4.94% (inactive). In addition, the max response was found to be 9.89% in assay [1] (setting [20]) and 18% in assay [1] (setting [21]). Besides, the molecule was classed as inactive in assay [2], in assay [4], in [11], in assay [12] and in assay [14]. In addition, the Potency entry in assay [3], in [18], in assay [5], in [6], in assay [7] and in [8] was “inactive” in each case. The Potency result in assay [9], in assay [10], in [15], in assay [16] and in assay [17] was “inactive” in each case.

With `CN(C)C(=O)C(CCN1CCC(O)(c2ccc(Cl)cc2)CC1)(c1ccccc1)c1ccccc1`, the activity change, negative = inhibition in [1] (at 57.5 µM (top of the series)) was -2.05% (inactive). Besides, the max response in assay [1] (setting [20]) was -1%; in [1] (setting [21]) it was -2.23%. Also, the Potency in [16] was 18.5 µM (active); in assay [17], 13.1 µM (active).

Consider `CC(=O)[C@H]1CC[C@H]2[C@@H]3CC[C@H]4C[C@H](O)CC[C@]4(C)[C@H]3C(=O)C[C@]12C`, for which the activity change, negative = inhibition in assay [1] (at 57.5 µM (top of the series)) was -2.01% (inactive). In addition, the max response in [1] (setting [20]) is 15.7%; in assay [1] (setting [21]) it was 15.5%. The molecule was called inactive in assay [2], in assay [19], in assay [11], in assay [12] and in assay [14]. The Potency result in assay [3], in assay [18], in assay [5], in assay [6], in assay [7] and in assay [8] was “inactive” in each case. In addition, the Potency entry in [10], in assay [13], in assay [15], in [16] and in assay [17] was “inactive” in each case.

As to `CCCN1CCC[C@@H]2Cc3[nH]ncc3C[C@H]21`, the activity change, negative = inhibition in assay [1] (at 25.7 µM (top of the series)) was -0.566% (inactive); in [1] (at 57.5 µM (top of the series)) it was -0.922% (inactive). For the same molecule, the max response in assay [1] (setting [20]) was -11.1% and 10.4%; in [1] (setting [21]) it was -11.8% and 9.61%. Moreover, the outcome in assay [14] was inactive. Further, the Potency entry in assay [15], in assay [16] and in assay [17] was “inactive” throughout.
